# Unmarked numbers belong to inactive results. Active and inactive are the calls of the source.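 The calls were made as follows, unless noted: active = mean inhibition over 43.08%, the solvent-only control mean plus 3 SD; inactive = the rest.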
# Assays:
# [1] = biological target: Nuclear receptor coactivator 3 (Homo sapiens) (UniProt Q9Y6Q9); experiment: NCOA3 GAL4-fusion reporter inhibition – cell-based, luminescence, quadruplicate, confirmation (AID 588792); conditions: HEK293 GAL4-SRC3 luciferase reporter, at 3.6 µM, stronger effect = higher value;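 also: 0% = DMSO treated cells and 100% = gossypol at 36 µM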
# Chain of Nuclear receptor coactivator 3 (Homo sapiens) (Q9Y6Q9 whole entry, looked up, the tested form may be a part): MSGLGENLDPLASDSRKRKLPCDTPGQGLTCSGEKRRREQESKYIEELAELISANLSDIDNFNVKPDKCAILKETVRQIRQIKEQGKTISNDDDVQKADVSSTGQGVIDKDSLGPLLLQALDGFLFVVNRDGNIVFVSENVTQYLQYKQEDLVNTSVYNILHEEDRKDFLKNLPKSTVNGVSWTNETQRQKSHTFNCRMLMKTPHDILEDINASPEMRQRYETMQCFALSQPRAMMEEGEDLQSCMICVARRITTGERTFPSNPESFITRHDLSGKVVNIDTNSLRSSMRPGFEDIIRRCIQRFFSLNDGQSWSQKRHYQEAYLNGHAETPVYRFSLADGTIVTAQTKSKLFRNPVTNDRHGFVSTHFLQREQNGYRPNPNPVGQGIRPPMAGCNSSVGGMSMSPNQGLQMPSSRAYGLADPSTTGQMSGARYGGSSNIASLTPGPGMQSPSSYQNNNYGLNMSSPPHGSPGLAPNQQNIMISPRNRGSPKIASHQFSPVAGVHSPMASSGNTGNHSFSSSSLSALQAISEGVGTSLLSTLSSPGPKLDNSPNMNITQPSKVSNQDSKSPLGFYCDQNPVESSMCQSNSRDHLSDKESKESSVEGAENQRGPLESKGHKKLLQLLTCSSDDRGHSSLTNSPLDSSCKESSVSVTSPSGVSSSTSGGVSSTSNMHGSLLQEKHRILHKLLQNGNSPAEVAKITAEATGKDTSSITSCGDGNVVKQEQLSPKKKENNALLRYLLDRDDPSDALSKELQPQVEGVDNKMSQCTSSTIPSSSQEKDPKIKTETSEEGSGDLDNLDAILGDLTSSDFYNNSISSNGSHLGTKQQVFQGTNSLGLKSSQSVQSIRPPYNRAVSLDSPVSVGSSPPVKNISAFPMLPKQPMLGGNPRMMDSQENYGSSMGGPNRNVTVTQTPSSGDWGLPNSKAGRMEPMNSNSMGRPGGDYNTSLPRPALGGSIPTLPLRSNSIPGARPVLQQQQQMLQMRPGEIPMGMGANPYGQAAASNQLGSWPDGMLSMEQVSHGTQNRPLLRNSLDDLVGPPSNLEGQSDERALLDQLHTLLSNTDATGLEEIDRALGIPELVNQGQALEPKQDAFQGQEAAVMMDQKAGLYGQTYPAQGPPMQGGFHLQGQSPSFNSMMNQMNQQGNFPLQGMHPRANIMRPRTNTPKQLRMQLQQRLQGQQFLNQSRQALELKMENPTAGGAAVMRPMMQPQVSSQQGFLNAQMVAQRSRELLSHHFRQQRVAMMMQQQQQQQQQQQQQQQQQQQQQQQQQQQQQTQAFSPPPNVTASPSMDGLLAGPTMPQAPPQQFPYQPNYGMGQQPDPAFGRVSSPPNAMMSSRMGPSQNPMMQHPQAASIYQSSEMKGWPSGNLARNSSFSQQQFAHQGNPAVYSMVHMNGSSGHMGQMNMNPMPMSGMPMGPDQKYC
# [2] = test system: transactivating tegument protein VP16 (Human herpesvirus 1), Gal4-VP16 luciferase reporter; experiment: repression of VP16-driven luciferase reporter – cell-based, luminescence, high throughput, counter-screen for SRC3 inhibitor project (AID 588794; in the data active = inhibition above about 30%); conditions: mammalian cells, at 3.6 µM, stronger effect = higher value
# [3] = biological target: Nuclear receptor coactivator 1 (Homo sapiens) (UniProt Q15788); experiment: NCOA1 GAL4-fusion reporter inhibition – cell-based, luminescence, quadruplicate, confirmation (AID 588820;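 active = mean inhibition above 46.68%, the untreated control wells mean plus 3 SD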;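 also: 0% = DMSO wells and 100% = gossypol 36 µM treated wells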); conditions: HEK293 GAL4-SRC1 luciferase reporter, at 3.6 µM, stronger effect = higher value
# Chain of Nuclear receptor coactivator 1 (Homo sapiens) (Q15788 whole entry, looked up, the tested form may be a part): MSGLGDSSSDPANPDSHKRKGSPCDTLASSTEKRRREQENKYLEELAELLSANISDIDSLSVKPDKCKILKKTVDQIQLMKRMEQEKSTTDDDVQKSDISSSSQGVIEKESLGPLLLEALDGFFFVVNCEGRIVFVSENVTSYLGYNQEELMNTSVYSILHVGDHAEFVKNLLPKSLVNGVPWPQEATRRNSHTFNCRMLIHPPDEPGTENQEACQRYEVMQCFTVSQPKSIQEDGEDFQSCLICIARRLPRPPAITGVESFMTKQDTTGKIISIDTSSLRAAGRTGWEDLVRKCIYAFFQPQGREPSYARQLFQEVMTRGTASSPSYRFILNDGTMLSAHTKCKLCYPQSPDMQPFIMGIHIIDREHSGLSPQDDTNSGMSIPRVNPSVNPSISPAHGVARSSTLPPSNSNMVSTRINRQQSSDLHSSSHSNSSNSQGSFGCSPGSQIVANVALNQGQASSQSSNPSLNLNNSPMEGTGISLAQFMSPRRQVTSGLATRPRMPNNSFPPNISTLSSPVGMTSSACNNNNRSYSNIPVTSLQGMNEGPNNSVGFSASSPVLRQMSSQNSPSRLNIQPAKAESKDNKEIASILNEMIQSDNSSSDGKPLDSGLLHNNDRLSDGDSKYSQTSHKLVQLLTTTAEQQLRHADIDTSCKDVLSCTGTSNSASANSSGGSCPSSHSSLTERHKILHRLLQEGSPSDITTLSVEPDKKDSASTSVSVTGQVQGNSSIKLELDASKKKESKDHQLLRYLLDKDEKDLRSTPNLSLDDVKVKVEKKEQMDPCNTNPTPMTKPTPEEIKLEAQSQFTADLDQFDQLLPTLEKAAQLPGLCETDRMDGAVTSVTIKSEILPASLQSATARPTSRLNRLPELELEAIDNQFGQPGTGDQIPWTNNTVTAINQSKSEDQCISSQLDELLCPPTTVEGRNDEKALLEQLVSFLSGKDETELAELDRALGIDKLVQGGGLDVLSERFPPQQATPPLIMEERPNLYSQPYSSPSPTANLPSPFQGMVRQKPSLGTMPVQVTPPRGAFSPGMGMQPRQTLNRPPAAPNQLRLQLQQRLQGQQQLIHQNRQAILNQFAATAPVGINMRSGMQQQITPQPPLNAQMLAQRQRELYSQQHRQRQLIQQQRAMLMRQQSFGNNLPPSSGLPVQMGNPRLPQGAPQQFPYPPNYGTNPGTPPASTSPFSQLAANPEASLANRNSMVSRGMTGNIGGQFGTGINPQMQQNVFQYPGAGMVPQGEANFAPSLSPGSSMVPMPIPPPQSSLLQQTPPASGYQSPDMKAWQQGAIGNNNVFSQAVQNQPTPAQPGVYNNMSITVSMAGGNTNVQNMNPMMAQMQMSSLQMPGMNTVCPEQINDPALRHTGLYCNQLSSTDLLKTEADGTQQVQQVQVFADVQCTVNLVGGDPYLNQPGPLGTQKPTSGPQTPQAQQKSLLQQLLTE
# [4] = repression of VP16-driven luciferase reporter – cell-based, luminescence, high throughput, counter-screen for SRC1 inhibitor project (AID 588824; in the data active = inhibition above about 25%); conditions: cell-based VP16 transactivation luciferase luminescence; at 3.6 µM; stronger effect = higher value
Structure (SMILES),inhibition [1],inhibition [2],inhibition [3],inhibition [4]
Cc1ccc(-c2cc3c(N=O)c4ccccc4c-3n[nH]2)cc1,66.2% (active),59.7% (active),30.2%,53% (active)
CC1CCN(c2nc3ccc(C(=O)O)cc3s2)CC1,10.7%,-7.13%,-48.3%,-1.81%
O=c1[nH]cc(F)c(=O)[nH]1,14.7%,31% (active),8.56%,22.3%
COc1ccccc1N(C(=O)CCl)c1cn(C(C)=O)c2ccccc12,52.2% (active),27%,27.2%,18.7%
c1ccc(CNc2c3ccccc3nc3ccccc23)cc1,11.8%,43.6% (active),0.54%,54.9% (active)
O=C(NC1CCCN(Cc2ccccc2F)C1)c1cccc(N2CCCC2=O)c1 (stereo not drawn),3.31%,-7.69%,-4.75%,-1.08%
CN([C@@H](Cc1ccc(OS(=O)(=O)c2cccc3cnccc23)cc1)C(=O)N1CCN(c2ccccc2)CC1)S(=O)(=O)c1cccc2cnccc12,-2.66%,30.3% (active),-4.42%,31.2% (active)
CC(=O)N1CCN(c2ccc(Oc3ncnc4sccc34)cc2)CC1,25.7%,16.9%,27.3%,16.9%
COc1ccc(-c2c[n+]3c(n2-c2ccccc2)SCC3)cc1,17.9%,14.3%,11.1%,21%
COc1cc2cncc(Cc3ccc(Cl)cc3)c2cc1OC,42.2%,40.7% (active),56.2% (active),39.4% (active)
Cc1cc(/C=C2/C(=O)NN(c3ccccc3)C2=O)c(C)n1-c1ccc(O)cc1,-13.6%,-41.7%,-66%,-74.4%
CCN(CC)c1ccc(/C=N/NC(=O)CNC(=O)C2COc3ccccc3O2)c(O)c1 (stereo not drawn),24.4%,17.7%,8.85%,18.9%
COc1ccc(OC)c(/C=C/c2ccnc3ccccc23)c1,19.1%,54.2% (active),34.5%,53.7% (active)
CC(=O)Nc1ccc(SCC(=O)c2cc(C)n(-c3ccccc3)c2C)cc1,30.3%,19.6%,-4.5%,-6.91%
CC(C)c1ccc(-c2csc3ncnc(N4CCN(C)CC4)c23)cc1,42.1%,35.5% (active),42.8%,32.9% (active)
CCOc1cc(C(N)=O)cc(Br)c1OC,29.6%,20.8%,29.3%,14.2%
CC(=O)NS(=O)(=O)c1ccc(NC(=O)/C=C/c2cn(-c3ccccc3)nc2-c2ccccc2)cc1,-12.7%,0.43%,1.36%,-3.92%
O=C(Nc1cccc(Cl)c1)Nc1nnc(-c2ccncc2)s1,40.1%,31.9% (active),28.5%,23.7%
C=CCOc1ccccc1CNc1ccc2c(c1)OCCO2,25.2%,12.4%,-17.1%,-30.1%
O=C(Nc1nc(-c2ccc(S(=O)(=O)N3CCCC3)cc2)cs1)C1COc2ccccc2O1 (stereo not drawn),7.31%,-0.16%,-8.23%,-2.78%
O=C(C1CCC(CNS(=O)(=O)c2cccs2)CC1)N1CCN(c2ccc(Cl)cc2)CC1 (stereo not drawn),13.8%,30.5% (active),14.9%,34.6% (active)
Cc1ccc(NC(=O)CCC(=O)N/N=C/c2ccc(O)cc2O)cc1,7.69%,7.07%,20.4%,15.4%
CCOc1cc(Br)cc(/C=N/NC(=O)c2cccnc2)c1O,33%,44.3% (active),27.3%,36.9% (active)
COc1ccc(-n2ncc3c(N4CCCCC4)ncnc32)cc1,51.2% (active),41.7% (active),-11.5%,23.9%
CN(c1ncnc(N)c1[N+](=O)[O-])C1CCS(=O)(=O)C1 (stereo not drawn),55.2% (active),35.7% (active),52.7% (active),34.1% (active)
COc1cccc(CN(C)C(=O)c2ccc(OCC(=O)Nc3cccc(C(F)(F)F)c3)c(OC)c2)c1,14.8%,34% (active),6.82%,35.6% (active)

Structure (SMILES),inhibition [1],inhibition [2],inhibition [3],inhibition [4]
O=C(CCSc1nc2ccccc2s1)N/N=C/c1c(O)ccc2ccccc12,20.2%,23.7%,36%,32% (active)
CCc1nc(Cl)c(C#N)c2c1CCCC2,43.2% (active),34.1% (active),34.8%,28.9% (active)
c1nc2sc3c(c2c2nnnn12)CCCC3,28%,24.2%,36.8%,9.37%
C/C(=N\NC(=O)c1nnn(-c2nonc2N)c1-c1ccccc1)c1ccccc1O,49.2% (active),44.6% (active),60.8% (active),40.6% (active)
O=C(N/N=C/c1sc(N2CCOCC2)nc1-c1ccccc1)c1cccc(S(=O)(=O)N2CCCC2)c1,53.4% (active),67% (active),50.8% (active),72% (active)
CN(Cc1c(C(=O)N/N=C/c2cccc(F)c2)nnn1-c1nonc1N)C1CCCCC1,-12.4%,3.59%,6.95%,-3.15%
COc1ccc(-c2cn[nH]c2-c2ccc(OCc3ccc([N+](=O)[O-])cc3)cc2O)cc1,33.1%,34% (active),39.1%,27.4% (active)
O=C(Nc1nc(-c2ccc(F)c(F)c2)cs1)c1ccc(OCC2CCCO2)cc1 (stereo not drawn),7.06%,36% (active),5.41%,39.4% (active)
COc1ccc(-n2cnc3c(sc4nccc(N(C)C)c43)c2=O)cc1,40.1%,22.4%,33.3%,11.8%
COc1cccc(C(=O)Nc2nc(-c3ccc(S(=O)(=O)N4CCOCC4)cc3)cs2)c1,3.89%,9.14%,-19.1%,-0.53%
Cc1ccc(C(=O)O/N=C(\N)c2ccccc2)c(Cl)c1,-11.9%,-35.4%,-120%,-64.6%
Cc1ccc(S(=O)(=O)N2CCN(S(C)(=O)=O)CC2)cc1,24.1%,19.9%,-0.28%,6.89%
Cc1cccc(C)c1-c1ccc(CN2C(CC(C)C)C(=O)N(Cc3cn(CC4CCCCC4)nn3)CCS2(=O)=O)cc1 (stereo not drawn),21.1%,21.2%,24.4%,22.6%
Cc1ccc(S(=O)(=O)N2[C@@H](c3ccc(C(C)(C)C)cc3)C(C(=O)O)=CC[C@H]2c2ccc(Cl)cc2)cc1,16.6%,23.9%,28.7%,19.6%
O=C(NC(=S)Nc1ccc(N2CCN(C(=O)c3ccccc3)CC2)cc1)c1cccs1,25.8%,23.8%,16%,14.3%
NNC(=O)C(=O)Nc1ccc(O)cc1,2.12%,8.64%,-20.1%,-2.23%
Cc1cc(C)c2nc3nc(C)c(C)cc3c(N)c2c1,13.7%,49.7% (active),5.02%,48% (active)
Cc1sc(NC(=O)Cc2ccc3c(c2)OCO3)nc1-c1ccc2c(c1)CCN2C(=O)c1ccc(F)cc1,13.6%,30.3% (active),17.3%,25.9% (active)
COc1ccc(-c2nsc3c(N4CCCCC4)ncnc23)cc1,32.4%,20.4%,1.39%,-6.65%
COc1ccc(CN(C)C(=O)c2ccc(OCC(=O)Nc3cccc(C(F)(F)F)c3)c(OC)c2)cc1,4.69%,24.7%,2.4%,20.5%
O=C(N/N=C/c1cc(Cl)ccc1O)c1ccc(Br)cc1,55.7% (active),40.1% (active),23.3%,38.4% (active)
N=c1c2c(-c3ccccc3)c(-c3ccccc3)n(Cc3ccco3)c2ncn1CCCn1ccnc1,34%,54.2% (active),43.8%,57.4% (active)
COc1cc(/C=C2\CC(C(C)(C)C)C/C(=C\c3cc(OC)c(OC)c(OC)c3)C2=O)cc(OC)c1OC (stereo not drawn),58.4% (active),19.3%,19.8%,18.4%
Cc1ccc(NC(=O)c2cc3ccccc3oc2=O)cc1S(=O)(=O)N(C)C,82.9% (active),78.5% (active),67% (active),63.7% (active)
COc1cc(C(=O)N/N=C(\c2ccccc2)c2ccccn2)cc(OC)c1OC,32.9%,23.2%,28.5%,21.9%
COc1ccc(-n2cc(-c3ccccc3)[n+]3c2CCCCC3)cc1,24.8%,22%,16.8%,27.7% (active)

# Source: PubChem BioAssay
